Vaccinia mCherry – qHTS for Stage-Specific Inhibitors of Vaccinia Orthopoxvirus: mCherry Reporter Primary qHTS; Vaccinia virus mCherry reporter infection, fluorescence; Potency, µM (series often up to 36.5 µM), without a hit: top-dose activity change, negative = inhibition, most hits filed as inhibitors; 310,000 tested, 0.63% active; calls by dose curve; tested in A549 cells; also: nearly all actives have a fitted effect of over 35% in size
LASV entry inh – qHTS for Inhibitors of binding or entry into cells for Lassa Virus; Lassa virus pseudotype entry inhibition, cell reporter; Potency, µM (titrated, usually from 37.9 µM), without a hit: at the highest dose activity change, negative = inhibition, usual class: inhibitors; 300,000 tested, 1.2% active; calls by dose curve; tested in HEK293 cells; also: nearly all actives have a fitted effect of over 50% in size
MARV entry inh – qHTS for inhibitors of binding or entry into cells for Marburg Virus; Marburg virus pseudotyped entry inhibition, cell reporter; AID 540276, 2011; 300,000 tested, 1.8% active; Potency, µM (titrated, usually from 37.8 µM), inactives show at the highest dose activity change, negative = inhibition, most hits filed as inhibitors; calls by dose curve; tested in HEK293 cells
Vaccinia Venus – qHTS for Stage-Specific Inhibitors of Vaccinia Orthopoxvirus: Venus Reporter Primary qHTS | Vaccinia virus Venus reporter expression, fluorescence | Potency, µM (highest dose often 36.5 µM), without a hit: top-dose activity change, negative = inhibition, actives largely listed as inhibitors | 330,000 tested, 0.46% active; calls by dose curve; tested in A549 cells; also: nearly all actives have a fitted effect of over 30% in size
* marks the source's active call; other numbers are inactive results; [ ] = dose if it differs, or a comment. This is a sample that favours compounds with a hit; in the whole collection about 2.5% have one here. % is scaled to controls: 0 for no effect and ±100 for the full control effect; potency is read from the fitted curve at half-maximal effect.

Results for Nc1ccn([C@@H]2O[C@H](CO)[C@@H](O)[C@@H]2O)c(=O)n1 ?
Vaccinia mCherry: 0.5µM*; LASV entry inh: inconclusive; MARV entry inh: inconclusive; Vaccinia Venus: inconclusive

Results for O=C(c1ccc(Br)cc1)C(CN1CCOCC1)c1ccccc1 (stereo not given) ?
Vaccinia mCherry: inactive; LASV entry inh: inconclusive; MARV entry inh: inconclusive; Vaccinia Venus: -19%

Results for C(=N\Nc1nncc2ccccc12)/c1ccccn1 ?
Vaccinia mCherry: 10µM*; LASV entry inh: 1.1µM*; MARV entry inh: inconclusive; Vaccinia Venus: inconclusive

How did O=C(NCC1Cc2cccc(-c3ncccn3)c2O1)c1cccc(-c2ccccc2F)c1 (stereo not given) do in these assays?
Vaccinia mCherry: 25%; Vaccinia Venus: 33%

Results for O=C(NCCOc1ccc(F)cc1)c1ccccc1SCc1ccccc1 ?
Vaccinia mCherry: inactive; LASV entry inh: inconclusive; MARV entry inh: 11µM*; Vaccinia Venus: 1%

What do the screens show for `N[C@@H](Cc1cc(O)c(O)cc1O)C(=O)O`?
MARV entry inh: 4µM*

Results for Cc1cccc(NC(=O)CNC(=O)Cn2ncc(Cl)c(Cl)c2=O)c1C ?
Vaccinia mCherry: inactive; LASV entry inh: inconclusive; MARV entry inh: inconclusive; Vaccinia Venus: -4%

How did O=C(c1cc(-c2ccccc2Cl)on1)N1CCCC1 do in these assays?
Vaccinia mCherry: inactive; LASV entry inh: inconclusive; MARV entry inh: 11µM*; Vaccinia Venus: -8%

What do the screens show for `NC1=C(Br)C(=O)c2ncccc2C1=O`?
Vaccinia mCherry: inconclusive; LASV entry inh: inconclusive; MARV entry inh: 2.5µM*; Vaccinia Venus: 2.5µM*

How did Cc1cc(=O)[nH]c2nc(N)ccc12 do in these assays?
Vaccinia mCherry: -13%; Vaccinia Venus: -3%

What do the screens show for `C1=Cc2ccccc2/C1=C\c1cccc(/C=C2\C=Cc3ccccc32)c1`?
Vaccinia mCherry: -3%; Vaccinia Venus: -20%

Results for CC(C)(C)NC(=O)CSc1ncnc2c1nnn2Cc1ccccc1Cl ?
Vaccinia mCherry: -9%; LASV entry inh: 18µM*; MARV entry inh: inconclusive; Vaccinia Venus: -5%

How did Cc1cc(/C=C/c2cccc3sc(C)[n+](CCCCI)c23)ccc1N(CCCl)CCCl do in these assays?
Vaccinia mCherry: 54%; Vaccinia Venus: 372%

Results for CCOc1cc(/C=C/C(=O)c2ccc(OC)c(CN3CCOCC3)c2)cc(Br)c1O ?
Vaccinia mCherry: 11µM*; LASV entry inh: inconclusive; MARV entry inh: inconclusive; Vaccinia Venus: 184%

Results for CCOc1ccc(C(=O)Nc2c(C)nc(Nc3ccccc3)nc2Nc2ccccc2)cc1OCC ?
Vaccinia mCherry: -23%; LASV entry inh: -23%[46.1 µM]; MARV entry inh: inconclusive; Vaccinia Venus: -20%

What do the screens show for `Cc1c(C(N)=O)c(-c2ccccc2)nn1-c1ccccc1`?
Vaccinia mCherry: -12%; LASV entry inh: 21%; MARV entry inh: 24%; Vaccinia Venus: -8%

Results for N/C(=N\OC(=O)c1ccc(Cl)c([N+](=O)[O-])c1)c1ccccn1 ?
Vaccinia mCherry: -19%; LASV entry inh: inconclusive; MARV entry inh: 3.2µM*; Vaccinia Venus: inconclusive

Results for Cc1ccc(-n2cc(C(=O)c3ccccc3O)cn2)cc1 ?
Vaccinia mCherry: inactive; LASV entry inh: 3.5µM*; MARV entry inh: inconclusive; Vaccinia Venus: -12%

Results for O=S(=O)(c1ccc(Cl)cc1)N1CCN(Cc2ccc(O)c3ncccc23)CC1 ?
Vaccinia mCherry: inconclusive; LASV entry inh: inconclusive; MARV entry inh: 13µM*; Vaccinia Venus: inconclusive

What do the screens show for `COc1ccc(-c2nc3ccccc3nc2-c2ccccc2)cc1`?
Vaccinia mCherry: inactive; LASV entry inh: 6%; MARV entry inh: -19%[46.1 µM]; Vaccinia Venus: -10%

Results for O=C(NC(c1ccc(F)cc1)c1ccc2ccccc2n1)C1CCN(Cc2ccc(Oc3ccccc3)cc2)CC1 (stereo not given) ?
Vaccinia mCherry: -11%; Vaccinia Venus: inconclusive

How did CN(C)c1ccc(C2CCc3ccccc3N2C(=O)c2ccccc2)cc1 (stereo not given) do in these assays?
Vaccinia mCherry: -8%; Vaccinia Venus: -10%

How did COc1cc(C2c3c(-c4cc(C)cc(C)c4O)n[nH]c3C(=O)N2CCCO)cc(OC)c1OC (stereo not given) do in these assays?
LASV entry inh: 8.2µM*; MARV entry inh: 3%

Results for CCN(c1ccccc1)S(=O)(=O)c1ccc(C(=O)N2CCN(c3ccccc3)CC2)cc1 ?
Vaccinia mCherry: -29%; LASV entry inh: 7.9µM*; MARV entry inh: inconclusive; Vaccinia Venus: -23%

What do the screens show for `Cn1cnc([N+](=O)[O-])c1Sc1ncnc2nc[nH]c12`?
Vaccinia mCherry: -8%; LASV entry inh: inconclusive; MARV entry inh: 18µM*; Vaccinia Venus: -6%[7.34 µM]

How did COc1ccc(CNC[C@@H](CCCCN(C)Cc2ccc(OC)cc2)N2C[C@H](c3ccccc3)N(CCc3ccc(Cl)c(Cl)c3)C(=O)C2=O)cc1 do in these assays?
Vaccinia mCherry: inconclusive; Vaccinia Venus: 22µM*

How did Cc1ccc(S(=O)(=O)N2CCN(c3nc(-n4cncn4)nc4ccccc34)CC2)cc1 do in these assays?
Vaccinia mCherry: 0%; Vaccinia Venus: -18%

What do the screens show for `Cc1c(Cl)cccc1NC(=S)NC(=O)c1cncc(Br)c1`?
Vaccinia mCherry: inactive; LASV entry inh: 3.2µM*; MARV entry inh: -5%[46.1 µM]; Vaccinia Venus: -10%

What do the screens show for `Cc1cc(C(=O)Nc2ccccc2-c2nc(CNC(=O)c3cscn3)c(C)o2)c(C)o1`?
Vaccinia mCherry: -10%; Vaccinia Venus: 0%

How did O=C(CSc1ccc(-c2nc3ccccc3[nH]2)cn1)Nc1ccc(S(=O)(=O)N2CCCC2)cc1 do in these assays?
Vaccinia mCherry: 9%; LASV entry inh: -1%; MARV entry inh: 24%; Vaccinia Venus: -2%

What do the screens show for `CCN1C(=NCc2ccc(OC)cc2)NC(c2ccccc2)C(C(=O)OC)=C1C` (stereo not given)?
MARV entry inh: -22%[14.2 µM]

What do the screens show for `Fc1ccc(C2c3[nH]c4ccccc4c3CCN2Cc2cccn2-c2ncccn2)cc1` (stereo not given)?
Vaccinia mCherry: 4.5µM*; LASV entry inh: inconclusive; MARV entry inh: inconclusive; Vaccinia Venus: 24%

What do the screens show for `COc1cc2c(c(OC)c1OC)-c1ccc(OC)c(=O)cc1[C@@H](N(C)CC#CCO)CC2`?
Vaccinia mCherry: -16%; LASV entry inh: inconclusive; MARV entry inh: inconclusive; Vaccinia Venus: inconclusive

How did COc1ccccc1CN(C)CC(=O)c1c(C)[nH]c2ccccc12 do in these assays?
Vaccinia mCherry: -14%; Vaccinia Venus: -17%

What do the screens show for `Oc1ccc(Cl)cc1C1C=C(c2ccc3c(c2)OCO3)NC(c2ccc(Cl)cc2)N1` (stereo not given)?
Vaccinia mCherry: -25%; Vaccinia Venus: -14%

How did Cc1ccc(C(=O)/C=C2\NCCNC2=O)cc1 do in these assays?
Vaccinia mCherry: -9%; LASV entry inh: inconclusive; MARV entry inh: -29%; Vaccinia Venus: -8%

What do the screens show for `CC(C)(C)c1ccc(O[C@@H]2[C@H](O)CO[C@H]2/C=C/C#Cc2ccccc2)cc1`?
MARV entry inh: -9%[14.2 µM]

How did COc1nc(Nc2ccc(C(C)C)cc2)nc(OC)n1 do in these assays?
Vaccinia mCherry: inactive; LASV entry inh: inconclusive; MARV entry inh: -10%; Vaccinia Venus: -4%
